The values that follow come from PubChem BioAssay.

In test [1] the test system is Wnt5a (protein binding on small-molecule microarray). Description: small molecules binding Wnt5a protein – biophysical, small-molecule microarray, 635/667 nm fluorescence, primary screen (AID 1142).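 Note: fluorescence read at 667 nm with signal to noise per printed feature.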 The following applies: 635 nm fluorescence, higher = more signal.
Test [2] can be described thus: ATP-based viability of Huh7 replicon cells – cell-based, CellTiter-Glo luminescence, basal, 48 h, cytotoxicity control for HCV replication inhibitor project, primary screen (AID 1143).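 Note: Huh7 hepatoma cells carrying a hepatitis C replication reporter with no stimulus; test concentration not given here.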 Conditions: higher = more signal, called active from +8 up or from −8 down.
A short description of test [3]: Pseudomonas biofilm growth suppression – PAO1 strain, BacTiter-Glo luminescence, LB-PBS, primary screen (AID 1144). Conditions: P. aeruginosa PAO1 biofilm, 12 h, higher = more signal.
The nature of test [4]: basal CRE-LacZ reporter activity in PC12 – cell-based, unstimulated, primary screen (AID 1145). The following applies: no forskolin, luminescence, 4.5 h, higher = more signal, called active from +8 up or from −8 down.
A short description of test [5]: forskolin-driven CRE-LacZ activity in PC12 – cell-based, CRE-LacZ reporter, forskolin-stimulated, primary screen (AID 1146).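 Note: PC12 cells with 6xCRE LacZ reporter stimulated by forskolin 10 µM; beta-galactosidase reporter signal reflecting CREB driven transcription.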 The following applies: luminescence, 4.5 h, higher = more signal, called active from +8 up or from −8 down.
Test [6] addresses Streptavidin (Streptomyces avidinii) (UniProt P22629). The test is described as follows: compounds binding control protein streptavidin – biophysical, small-molecule microarray, 635/667 nm fluorescence, artefact control for SMM compound annotation, primary screen (AID 1147).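 Note: signal reflects streptavidin binding to arrayed compounds as a control protein.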 Conditions: higher = more signal.
Test [7] in a line: probe aInhba binding on compound microarray – biochemical, small-molecule microarray, 635/667 nm fluorescence, primary screen (AID 1148).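 Note: score merges 667nm spot fluorescence with signal-to-noise for antibody binding to printed compounds.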 Conditions: higher = more signal.
The target in test [8] is Torsin-1A (Homo sapiens) (UniProt O14656). The test is described as follows: TOR1A wild-type binding on microarray – cell lysate, small-molecule microarray, lysate, 635/667 nm, primary screen (AID 1149). The following applies: COS7 hTOR1A-WT lysate, 635 nm fluorescence, higher = more signal.
Chain of Torsin-1A (Homo sapiens) (O14656 whole entry, looked up): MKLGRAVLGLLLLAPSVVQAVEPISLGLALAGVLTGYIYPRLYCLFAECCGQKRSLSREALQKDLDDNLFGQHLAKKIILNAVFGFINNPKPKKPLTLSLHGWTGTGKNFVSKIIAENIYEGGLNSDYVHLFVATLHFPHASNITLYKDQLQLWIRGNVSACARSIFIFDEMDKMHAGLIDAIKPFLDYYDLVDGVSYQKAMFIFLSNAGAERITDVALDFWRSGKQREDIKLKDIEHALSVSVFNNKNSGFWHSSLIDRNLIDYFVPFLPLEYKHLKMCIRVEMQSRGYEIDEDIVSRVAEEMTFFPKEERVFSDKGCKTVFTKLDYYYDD
The target is the same in test [9]. The test is described as follows: torsin A mutant lysate binding on microarrays – cell lysate, small-molecule microarray, COS7 lysate, 635/667 nm fluorescence, primary screen (AID 1150).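 Note: score pools 667 nm emission and signal to noise measuring lysate protein binding.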 Conditions: COS7 hTOR1A mutant lysate, 635 nm fluorescence, higher = more signal.
In test [10] the test system is Sonic hedgehog protein (Shh). Description: Sonic hedgehog microarray binding compounds – biochemical, small-molecule microarray, 635/667 nm fluorescence, primary screen (AID 1151).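 Note: Shh protein binding to compounds spotted on small-molecule microarray slides; score combines spot fluorescence intensity with signal-to-noise across triplicate slides.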 The following applies: 635 nm fluorescence, higher = more signal.
Test [11] can be described thus: optical density shifts of acrAB sulA E. coli – strain DRC41, OD650, 48 h, E. coli filamentation inducer project, primary screen (AID 1152).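 Note: E. coli MC1000 strain DRC41 lacking acrAB efflux pump and sulA.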 The following applies: higher = more signal, called active from +8 up or from −8 down.
Test [12] is described as follows: probe aLefty1 binding on compound microarray – biochemical, small-molecule microarray, 635/667 nm fluorescence, primary screen (AID 1153).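 Note: score merges spot fluorescence with signal-to-noise ratio from the scanned slide images.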 Conditions: higher = more signal.
Test [13] in a line: plasmodial surface anion channel blockers, osmotic lysis – cell-based, P. falciparum Indochina, OD700, 1 h, primary screen (AID 1154). The following applies: P. falciparum Indochina infected RBC osmotic lysis, higher = more signal, called active from +8 up or from −8 down.
Test [14] can be described thus: plasmodial surface anion channel blockers, osmotic lysis – cell-based, P. falciparum Indochina, OD700, 2 h, primary screen (AID 1155).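 Note: lysis reports solute entry through the parasite surface anion channel PSAC.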 The following applies: P. falciparum Indochina infected erythrocytes, higher = more signal, called active from +8 up or from −8 down.
The nature of test [15]: changes in parasitized red cell lysis, either direction – P. falciparum Indochina, OD700, 3 h, PSAC antagonist project, primary screen (AID 1156). The following applies: P. falciparum-infected erythrocytes, osmotic lysis, higher = more signal, called active from +8 up or from −8 down.
The nature of test [16]: plasmodial surface anion channel blockers, osmotic lysis – cell-based, P. falciparum Indochina, OD700, 18 h, primary screen (AID 1157). Conditions: P. falciparum Indochina infected erythrocytes, osmotic lysis OD700, 18 h; higher = more signal, called active from +8 up or from −8 down.
Test [17] can be described thus: S6 kinase pathway phospho-S6 level changes – cell-based, A549, cytoblot, luminescence, serum-stimulated, primary screen (AID 1158).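 Note: serum-stimulated A549 lung adenocarcinoma cells; signal is phosphorylated S6 detected by cytoblot immunostaining with HRP secondary.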 Conditions: 5 h, higher = more signal.
Test [18] deals with NADPH oxidase 2 (Homo sapiens) (UniProt P04839). The test is described as follows: compounds shifting NOX2 Amplex Red fluorescence – cell-based, HEK293-NOX2, PMA-stimulated, NOX inhibitor project, primary screen (AID 1159). Note: test concentration not given here. The following applies: 45 min, higher = more signal, called active from +8 up or from −8 down.
Chain of NADPH oxidase 2 (Homo sapiens) (P04839 whole entry, looked up): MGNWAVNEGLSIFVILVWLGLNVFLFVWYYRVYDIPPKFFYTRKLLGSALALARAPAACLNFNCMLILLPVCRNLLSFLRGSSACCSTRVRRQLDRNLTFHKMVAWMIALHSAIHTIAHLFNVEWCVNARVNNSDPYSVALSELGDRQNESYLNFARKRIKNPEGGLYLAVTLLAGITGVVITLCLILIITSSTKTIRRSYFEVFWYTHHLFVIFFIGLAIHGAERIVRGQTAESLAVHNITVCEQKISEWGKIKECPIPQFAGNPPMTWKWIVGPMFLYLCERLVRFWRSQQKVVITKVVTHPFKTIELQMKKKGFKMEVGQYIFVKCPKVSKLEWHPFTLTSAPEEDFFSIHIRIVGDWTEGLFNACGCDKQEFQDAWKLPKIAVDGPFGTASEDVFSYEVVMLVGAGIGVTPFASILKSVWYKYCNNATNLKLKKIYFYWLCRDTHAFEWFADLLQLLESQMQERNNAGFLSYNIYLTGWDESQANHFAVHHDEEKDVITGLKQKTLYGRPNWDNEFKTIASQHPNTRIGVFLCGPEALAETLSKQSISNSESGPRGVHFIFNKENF
Test [19] concerns the target NADPH oxidase 4 (Homo sapiens) (UniProt Q9NPH5). Description: compounds shifting NOX4 Amplex Red fluorescence – cell-based, HEK293-NOX4, tetracycline-induced, NOX inhibitor project, primary screen (AID 1160). The following applies: HEK293-NOX4, Amplex Red H2O2 fluorescence, 45 min; higher = more signal, called active from +8 up or from −8 down.
Test [20] deals with NADPH oxidase 5 (Homo sapiens) (UniProt Q96PH1). The test is described as follows: compounds shifting NOX5 Amplex Red fluorescence – cell-based, HEK293-NOX5, NOX inhibitor project, primary screen (AID 1161). The following applies: HEK293-NOX5, ionomycin, 45 min, higher = more signal.
Chain of NADPH oxidase 5 (Homo sapiens) (Q96PH1 whole entry, looked up): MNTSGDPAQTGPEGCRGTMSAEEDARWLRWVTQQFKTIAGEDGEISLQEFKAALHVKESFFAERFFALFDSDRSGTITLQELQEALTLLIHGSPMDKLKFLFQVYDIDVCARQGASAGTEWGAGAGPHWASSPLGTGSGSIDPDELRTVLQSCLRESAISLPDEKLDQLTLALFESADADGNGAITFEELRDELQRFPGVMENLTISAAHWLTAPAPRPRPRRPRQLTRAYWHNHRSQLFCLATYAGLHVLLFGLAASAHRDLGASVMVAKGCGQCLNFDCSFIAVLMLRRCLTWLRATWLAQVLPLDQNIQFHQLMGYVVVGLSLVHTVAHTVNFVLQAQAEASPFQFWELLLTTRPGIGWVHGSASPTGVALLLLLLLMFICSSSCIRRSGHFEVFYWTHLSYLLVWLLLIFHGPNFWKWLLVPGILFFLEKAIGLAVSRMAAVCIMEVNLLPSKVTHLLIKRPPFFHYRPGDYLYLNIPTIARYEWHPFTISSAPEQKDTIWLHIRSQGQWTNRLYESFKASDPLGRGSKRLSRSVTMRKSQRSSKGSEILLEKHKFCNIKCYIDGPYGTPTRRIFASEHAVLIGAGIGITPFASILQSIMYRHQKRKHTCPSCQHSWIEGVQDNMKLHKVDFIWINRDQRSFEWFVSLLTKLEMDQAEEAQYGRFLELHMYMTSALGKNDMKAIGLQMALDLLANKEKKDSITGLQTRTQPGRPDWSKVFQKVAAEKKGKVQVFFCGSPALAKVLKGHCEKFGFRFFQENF

Calls of active or inactive are those of the source. Unless noted, the rule behind the calls is not given here.

Chain of NADPH oxidase 4 (Homo sapiens) (Q9NPH5 whole entry, looked up): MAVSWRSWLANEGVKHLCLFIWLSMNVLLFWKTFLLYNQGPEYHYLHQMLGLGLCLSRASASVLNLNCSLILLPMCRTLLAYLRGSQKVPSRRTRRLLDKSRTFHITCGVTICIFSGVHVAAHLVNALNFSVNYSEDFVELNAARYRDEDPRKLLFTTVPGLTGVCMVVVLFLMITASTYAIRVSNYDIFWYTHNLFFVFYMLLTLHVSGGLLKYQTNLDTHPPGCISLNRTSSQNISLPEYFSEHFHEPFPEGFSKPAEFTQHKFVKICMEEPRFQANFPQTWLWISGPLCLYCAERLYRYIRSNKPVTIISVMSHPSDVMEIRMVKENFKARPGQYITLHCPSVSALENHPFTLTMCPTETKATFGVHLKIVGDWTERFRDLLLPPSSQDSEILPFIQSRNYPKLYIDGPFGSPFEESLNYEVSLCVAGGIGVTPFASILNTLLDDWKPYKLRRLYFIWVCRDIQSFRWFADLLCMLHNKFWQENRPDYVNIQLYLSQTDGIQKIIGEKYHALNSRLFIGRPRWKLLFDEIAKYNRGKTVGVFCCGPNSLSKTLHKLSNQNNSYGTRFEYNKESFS
Chain of Streptavidin (Streptomyces avidinii) (P22629 whole entry, looked up): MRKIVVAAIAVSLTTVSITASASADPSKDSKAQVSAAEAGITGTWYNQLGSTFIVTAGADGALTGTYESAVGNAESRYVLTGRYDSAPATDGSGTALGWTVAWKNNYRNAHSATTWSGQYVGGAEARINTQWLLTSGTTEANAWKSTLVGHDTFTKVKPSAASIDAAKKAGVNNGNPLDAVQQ

In the case of `CC(C)C[C@@H]1NC(=O)[C@H]2C[C@@H](C(=O)NCCCCCC[N+](C)(C)C)[C@@H](c3ccc(O)cc3)N2C1=O`, the composite z-score was -0.266 in test [1]; -0.308 in test [6]; -0.0719 in test [7]; 0.87 in the test with Torsin-1A (Homo sapiens) [8]; 0.951 with Torsin-1A (Homo sapiens) [9]; 1.7 in test [10]. The molecule further displayed a composite z-score in test [12] of 0.0502. For the same molecule, the z-score in test [2] was -0.0365 (inactive); in test [3] it was -0.337 (inactive); in test [4], -0.122 (inactive); in [5], -0.281 (inactive); in test [11], 0.706 (inactive); in test [13], 1.8 (inactive). In addition, the z-score in test [14] was 0.459 (inactive); in [15], -3.67 (inactive); in test [16], 0.0558 (inactive); in test [17] it was -0.496; in [18], 1.04 (inactive); in test [19] it was 1 (inactive). Also, the z-score in [20] is -0.306.
Regarding `CC(=O)NCCCC[C@@H]1NC(=O)[C@@H]2C[C@H](C(=O)NCc3ccc(F)cc3)[C@H](c3cccc(OCCO)c3)N2C1=O`, the composite z-score in [1] is 0.0719; in [6], -0.454; in [7] it was -0.0209; in the test with Torsin-1A (Homo sapiens) [8] it was 0.544; with Torsin-1A (Homo sapiens) [9] it was 1.05; in test [10] it was 1.8. In addition, the composite z-score in [12] came out at 0.0259. Also, the z-score in [2] was -0.608 (inactive); in [3] it was -0.225 (inactive); in [4] it was 0.537 (inactive); in [5], 0.517 (inactive); in test [11], 0.197 (inactive); in test [13] it was 5.48 (inactive). Further, the z-score is 0.503 (inactive) in [14]; -4.35 (inactive) in test [15]; 0.374 (inactive) in test [16]; -0.206 in test [17]; 1.87 (inactive) in [18]; 1.42 (inactive) in [19]. Besides, the z-score in test [20] was determined as 1.1.
On to `COc1ccc([Si](C)(C)[C@@H]2[C@@H](CCO)O[C@]3(C(=O)N(Cc4ccccc4)c4ccccc43)[C@H]2C)cc1`, for which the composite z-score in test [1] is -0.0721; in test [6], -0.155; in test [7], 1; with Torsin-1A (Homo sapiens) [8], -0.239; with Torsin-1A (Homo sapiens) [9], -0.283; in test [10], 0.0843. Also, in test [12], the composite z-score was -0.0143. In addition, the z-score in test [2] was -1.98 (inactive); in test [3] it was 0.773 (inactive); in test [4] it was 0.0352 (inactive); in test [5], -0.46 (inactive); in [11], 1.25 (inactive); in [13], 1.13 (inactive). The z-score is 0.81 (inactive) in test [14]; 0.117 (inactive) in test [15]; 0.353 (inactive) in test [16]; 0.779 in test [17]; 1.57 (inactive) in test [18]; -0.523 (inactive) in test [19]. In test [20], the z-score is 1.84.
As for `O=C1NC(=O)C2C1C=CC(C(O)C=Cc1ccc([N+](=O)[O-])cc1)N2Nc1ccccn1` (stereo not given), the composite z-score in [1] is 0.421; in test [6] it was -0.208; in [7], 0.0694; with Torsin-1A (Homo sapiens) [8], 0.151; with Torsin-1A (Homo sapiens) [9] it was 0.13; in test [10] it was 0.809. The molecule further came in with a composite z-score in [12] of 0.0457. Further, the z-score in [2] was 0.931 (inactive); in test [3] it was -1.23 (inactive); in [4] it was 0.443 (inactive); in test [5] it was -0.28 (inactive); in test [11] it was -0.297 (inactive); in test [13], 0.273 (inactive). Moreover, the z-score in test [14] was 1.27 (inactive); in test [15], 0.0385 (inactive); in test [16] it was 1 (inactive); in test [17], -0.831; in test [18] it was 0.258 (inactive); in test [19], -2.01 (inactive). In addition, the z-score in test [20] was -1.52.
`NC(=O)NCC#Cc1ccc2c(c1)[C@]1(C(=O)N2)[C@H](c2ccccc2OCCO)N2[C@H](c3ccccc3)[C@H](c3ccccc3)OC(=O)[C@H]2[C@@H]1C(=O)N1CCN(c2ncccn2)CC1`: the composite z-score in test [1] was -0.186; in test [6] it was 0.182; in test [7] it was -0.0762; with Torsin-1A (Homo sapiens) [8] it was 0.0759; with Torsin-1A (Homo sapiens) [9] it was 0.272; in [10] it was 0.831. In addition, the composite z-score in test [12] turned out to be 0.445. The z-score is -4.21 (inactive) in test [2]; -0.681 (inactive) in test [3]; -0.0515 (inactive) in [4]; 0.889 (inactive) in test [5]; 2.11 (inactive) in [11]; 3.42 (inactive) in test [13]. The z-score was 0.449 (inactive) in test [14]; 0.229 (inactive) in [15]; -1.44 (inactive) in test [16]; 2.08 in test [17]; 1.09 (inactive) in test [18]; 0.958 (inactive) in test [19]. The z-score in [20] was -0.596.
Take `COc1ccc(CCN2C(=O)[C@@]3(c4ccc([N+](=O)[O-])cc4)CC(=O)N(CC45CC6CC(CC(C6)C4)C5)[C@@H]3c3ccc(CO)cc32)cc1`: the composite z-score was -0.209 in [1]; -0.168 in test [6]; 0.333 in test [7]; 0.16 in the test with Torsin-1A (Homo sapiens) [8]; 0.335 with Torsin-1A (Homo sapiens) [9]; 0.483 in [10]. In test [12], the composite z-score amounted to 0.585. For the same molecule, the z-score in test [2] was -0.252 (inactive); in [3], 0.655 (inactive); in test [4], 0.155 (inactive); in [5], -0.036 (inactive); in test [11], 0.683 (inactive); in [13] it was 1.39 (inactive). Besides, the z-score in [14] was 0.77 (inactive); in [15], 0.393 (inactive); in test [16] it was 0.427 (inactive); in [17], -0.385; in [18], -0.447 (inactive); in [19], -0.968 (inactive). Also, the z-score in test [20] was found to be 1.43.
As to `CCC#CCN(Cc1ccccc1Br)[C@H](/C=C/c1ccccc1)[C@@H](O)Cc1ccccc1`, the composite z-score in test [1] is -0.659; in [6] it was -0.312; in [7], -0.179; with Torsin-1A (Homo sapiens) [8] it was -0.586; in the test with Torsin-1A (Homo sapiens) [9], -0.542; in test [10], -1.18. In addition, the composite z-score in test [12] was -0.0035. Also, the z-score in test [2] is -1.45 (inactive); in test [3] it was 0.282 (inactive); in test [4], 2.94 (inactive); in test [5] it was 0.272 (inactive); in [11], 0.625 (inactive); in [13], 1.79 (inactive). For the same molecule, the z-score in test [14] was 1.15 (inactive); in test [15], -0.696 (inactive); in [16], 0.475 (inactive); in [17], -0.218; in [18], -0.267 (inactive); in test [19], 0.0785 (inactive). In addition, the z-score in test [20] was -0.41.
Consider `C=CC[C@]1(C(=O)N2CCCCC2)N=C(c2ccc(OCCCO)cc2)O[C@H]1c1ccccc1N=[N+]=[N-]`, for which the composite z-score in [1] was found to be 0.824; in [6] it was 1.87; in [7], 0.0355; in the test with Torsin-1A (Homo sapiens) [8], 1.02; with Torsin-1A (Homo sapiens) [9], 1.06; in test [10], 0.377. Moreover, the composite z-score in test [12] is 0.707. In addition, the z-score was -3.21 (inactive) in test [2]; -0.903 (inactive) in [3]; -0.174 (inactive) in [4]; -1.18 (inactive) in test [5]; 0.297 (inactive) in test [11]; 35.8 (active) in [13]. Further, the z-score in test [14] is 31.6 (active); in test [15] it was 4.43 (inactive); in test [16] it was 8.93 (active); in [17], 0.0944; in test [18] it was -1.88 (inactive); in [19], 0.898 (inactive). The z-score in test [20] is -0.971.
